This is an account of results in ChEMBL document CHEMBL1961873, “Compounds: GSK PKIS; Assays: Nanosyn kinase panel” (2012).

By inhibition is commonly meant the relative decrease from the control value, in per cent.

The target of assay [1] is MAP/microtubule affinity-regulating kinase 3 (Homo sapiens) (UniProt P27448). Particulars: at 1 µM.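 Further: reported values are averaged percent inhibition of MARK3.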
Assay [2] has as its target T1, MAP/microtubule affinity-regulating kinase 4 (Homo sapiens) (UniProt Q96L34).
T1 sequence (whole entry): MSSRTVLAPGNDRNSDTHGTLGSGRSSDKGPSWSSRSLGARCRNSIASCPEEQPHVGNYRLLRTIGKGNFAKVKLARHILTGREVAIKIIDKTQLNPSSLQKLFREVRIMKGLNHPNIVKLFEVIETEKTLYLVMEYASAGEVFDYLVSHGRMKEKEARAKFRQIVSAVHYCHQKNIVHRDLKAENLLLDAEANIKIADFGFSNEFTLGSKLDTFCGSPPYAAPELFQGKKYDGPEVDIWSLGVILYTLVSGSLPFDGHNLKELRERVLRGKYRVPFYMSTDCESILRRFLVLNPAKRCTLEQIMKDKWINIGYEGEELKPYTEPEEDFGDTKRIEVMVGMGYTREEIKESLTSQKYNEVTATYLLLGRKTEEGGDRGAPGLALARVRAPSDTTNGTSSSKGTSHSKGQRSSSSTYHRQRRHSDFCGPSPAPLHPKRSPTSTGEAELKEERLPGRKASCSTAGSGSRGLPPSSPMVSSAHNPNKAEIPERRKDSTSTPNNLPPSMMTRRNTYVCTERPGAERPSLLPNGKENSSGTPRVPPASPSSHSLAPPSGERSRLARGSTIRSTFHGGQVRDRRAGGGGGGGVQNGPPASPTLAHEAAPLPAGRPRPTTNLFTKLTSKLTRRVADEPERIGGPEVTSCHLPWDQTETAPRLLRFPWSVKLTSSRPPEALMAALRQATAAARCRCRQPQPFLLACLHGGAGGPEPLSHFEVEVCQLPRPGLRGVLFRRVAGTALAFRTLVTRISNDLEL
Particulars: at 0.1 µM.

Assay [3] has as its target T1, MAP/microtubule affinity-regulating kinase 4 (Homo sapiens). The settings on record: at 1 µM.
The target of assay [4] is Maternal embryonic leucine zipper kinase (Homo sapiens) (UniProt Q14680). The settings on record: at 0.1 µM.
Sequence of Maternal embryonic leucine zipper kinase (Homo sapiens) (Q14680 whole entry, looked up): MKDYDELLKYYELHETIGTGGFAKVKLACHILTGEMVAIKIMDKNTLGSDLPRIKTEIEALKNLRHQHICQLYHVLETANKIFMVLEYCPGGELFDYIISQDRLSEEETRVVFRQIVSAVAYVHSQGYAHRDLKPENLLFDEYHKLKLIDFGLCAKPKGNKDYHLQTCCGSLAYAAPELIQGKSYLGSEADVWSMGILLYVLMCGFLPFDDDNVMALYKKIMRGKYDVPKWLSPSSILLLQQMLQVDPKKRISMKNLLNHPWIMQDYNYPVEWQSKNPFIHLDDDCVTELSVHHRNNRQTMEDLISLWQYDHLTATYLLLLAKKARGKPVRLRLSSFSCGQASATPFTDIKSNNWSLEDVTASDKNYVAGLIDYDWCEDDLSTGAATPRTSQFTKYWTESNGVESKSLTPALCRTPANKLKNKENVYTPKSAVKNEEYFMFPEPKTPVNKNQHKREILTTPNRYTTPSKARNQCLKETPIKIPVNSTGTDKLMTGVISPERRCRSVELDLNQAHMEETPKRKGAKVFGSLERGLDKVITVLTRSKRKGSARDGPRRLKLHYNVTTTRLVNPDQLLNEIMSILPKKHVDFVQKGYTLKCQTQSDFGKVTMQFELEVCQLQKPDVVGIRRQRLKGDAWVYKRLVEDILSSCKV
Assay [5] has the same target. Particulars: at 1 µM.
The target of assay [6] is MAP kinase-interacting serine/threonine-protein kinase 1 (Homo sapiens) (UniProt Q9BUB5). The settings on record: at 0.1 µM.
Sequence of MAP kinase-interacting serine/threonine-protein kinase 1 (Homo sapiens) (Q9BUB5 whole entry, looked up): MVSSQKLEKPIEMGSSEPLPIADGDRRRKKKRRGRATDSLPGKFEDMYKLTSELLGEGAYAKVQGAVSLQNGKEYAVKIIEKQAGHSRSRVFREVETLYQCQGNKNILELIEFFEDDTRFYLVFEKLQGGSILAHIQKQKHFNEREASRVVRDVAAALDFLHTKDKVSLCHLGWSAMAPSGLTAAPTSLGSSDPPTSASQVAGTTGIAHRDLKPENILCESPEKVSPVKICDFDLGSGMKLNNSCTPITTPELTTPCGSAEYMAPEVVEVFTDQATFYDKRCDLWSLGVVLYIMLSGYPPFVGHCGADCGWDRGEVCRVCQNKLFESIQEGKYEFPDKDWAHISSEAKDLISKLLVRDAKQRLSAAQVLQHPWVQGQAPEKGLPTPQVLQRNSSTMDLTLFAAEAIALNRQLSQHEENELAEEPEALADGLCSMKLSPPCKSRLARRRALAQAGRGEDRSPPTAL
Assay [7] has the same target. Particulars: at 1 µM.
In assay [8] the target is MAP kinase-interacting serine/threonine-protein kinase 2 (Homo sapiens) (UniProt Q9HBH9). Particulars: at 0.1 µM.
Sequence of MAP kinase-interacting serine/threonine-protein kinase 2 (Homo sapiens) (Q9HBH9 whole entry, looked up): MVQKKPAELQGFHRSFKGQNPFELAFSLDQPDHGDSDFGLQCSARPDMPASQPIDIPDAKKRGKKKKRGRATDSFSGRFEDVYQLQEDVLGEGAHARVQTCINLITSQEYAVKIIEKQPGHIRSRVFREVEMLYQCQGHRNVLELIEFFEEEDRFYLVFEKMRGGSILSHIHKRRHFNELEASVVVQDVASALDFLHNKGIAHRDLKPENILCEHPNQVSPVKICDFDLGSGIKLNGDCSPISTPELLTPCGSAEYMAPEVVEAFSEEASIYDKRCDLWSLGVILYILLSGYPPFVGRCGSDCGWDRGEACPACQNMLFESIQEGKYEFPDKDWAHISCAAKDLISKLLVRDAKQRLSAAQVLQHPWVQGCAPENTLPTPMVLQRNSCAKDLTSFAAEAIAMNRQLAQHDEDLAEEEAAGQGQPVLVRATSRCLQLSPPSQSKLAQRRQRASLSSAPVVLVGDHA
The target is the same in assay [9]. Particulars: at 1 µM.
Assay [10] addresses Serine/threonine-protein kinase MARK2 (Homo sapiens) (UniProt Q7KZI7). The settings on record: at 0.1 µM.
Assay [11] has the same target. Particulars: at 1 µM.
Assay [12] addresses PAS domain-containing serine/threonine-protein kinase (Homo sapiens) (UniProt Q96RG2). The settings on record: at 0.1 µM.
For assay [13] the target is unchanged. Particulars: at 1 µM.
In assay [14] the target is Phosphorylase b kinase gamma catalytic chain, skeletal muscle/heart isoform (Homo sapiens) (UniProt Q16816). The settings on record: at 0.1 µM.
The target is the same in assay [15]. Particulars: at 1 µM.
In assay [16] the target is T2, Phosphorylase b kinase gamma catalytic chain, liver/testis isoform (Homo sapiens) (UniProt P15735).
T2 sequence (whole entry): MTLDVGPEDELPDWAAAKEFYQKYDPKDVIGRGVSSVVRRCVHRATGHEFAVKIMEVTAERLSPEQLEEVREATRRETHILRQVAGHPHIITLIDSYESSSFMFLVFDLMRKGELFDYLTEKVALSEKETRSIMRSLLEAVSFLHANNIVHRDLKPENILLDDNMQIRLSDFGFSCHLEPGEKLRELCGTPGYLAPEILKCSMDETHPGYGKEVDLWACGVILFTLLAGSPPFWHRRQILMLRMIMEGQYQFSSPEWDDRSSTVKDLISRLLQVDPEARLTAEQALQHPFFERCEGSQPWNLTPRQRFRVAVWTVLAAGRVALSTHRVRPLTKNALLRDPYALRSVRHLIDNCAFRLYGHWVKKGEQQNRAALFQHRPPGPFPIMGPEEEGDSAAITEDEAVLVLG
The settings on record: at 0.1 µM.

Assay [17] has as its target T2, Phosphorylase b kinase gamma catalytic chain, liver/testis isoform (Homo sapiens). Particulars: at 1 µM.
Assay [18] has as its target Serine/threonine-protein kinase pim-1 (Homo sapiens) (UniProt P11309). Particulars: at 0.1 µM.
For assay [19] the target is unchanged. The settings on record: at 1 µM.
In assay [20] the target is Serine/threonine-protein kinase pim-2 (Homo sapiens) (UniProt Q9P1W9). Particulars: at 0.1 µM.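 Further: reported value is the mean percent inhibition of PIM2, measured in the GSK PKIS kinase inhibitor set screen.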
Sequence of Serine/threonine-protein kinase pim-2 (Homo sapiens) (Q9P1W9 whole entry, looked up): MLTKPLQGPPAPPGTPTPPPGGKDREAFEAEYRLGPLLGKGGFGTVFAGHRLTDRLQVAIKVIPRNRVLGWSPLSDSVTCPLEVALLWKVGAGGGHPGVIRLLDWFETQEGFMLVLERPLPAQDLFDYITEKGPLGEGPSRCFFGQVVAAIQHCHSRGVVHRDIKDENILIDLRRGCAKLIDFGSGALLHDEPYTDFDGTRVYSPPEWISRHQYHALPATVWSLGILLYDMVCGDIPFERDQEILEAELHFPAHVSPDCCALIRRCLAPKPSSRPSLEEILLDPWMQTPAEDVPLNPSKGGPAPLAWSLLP

Sequence of Serine/threonine-protein kinase MARK2 (Homo sapiens) (Q7KZI7 whole entry): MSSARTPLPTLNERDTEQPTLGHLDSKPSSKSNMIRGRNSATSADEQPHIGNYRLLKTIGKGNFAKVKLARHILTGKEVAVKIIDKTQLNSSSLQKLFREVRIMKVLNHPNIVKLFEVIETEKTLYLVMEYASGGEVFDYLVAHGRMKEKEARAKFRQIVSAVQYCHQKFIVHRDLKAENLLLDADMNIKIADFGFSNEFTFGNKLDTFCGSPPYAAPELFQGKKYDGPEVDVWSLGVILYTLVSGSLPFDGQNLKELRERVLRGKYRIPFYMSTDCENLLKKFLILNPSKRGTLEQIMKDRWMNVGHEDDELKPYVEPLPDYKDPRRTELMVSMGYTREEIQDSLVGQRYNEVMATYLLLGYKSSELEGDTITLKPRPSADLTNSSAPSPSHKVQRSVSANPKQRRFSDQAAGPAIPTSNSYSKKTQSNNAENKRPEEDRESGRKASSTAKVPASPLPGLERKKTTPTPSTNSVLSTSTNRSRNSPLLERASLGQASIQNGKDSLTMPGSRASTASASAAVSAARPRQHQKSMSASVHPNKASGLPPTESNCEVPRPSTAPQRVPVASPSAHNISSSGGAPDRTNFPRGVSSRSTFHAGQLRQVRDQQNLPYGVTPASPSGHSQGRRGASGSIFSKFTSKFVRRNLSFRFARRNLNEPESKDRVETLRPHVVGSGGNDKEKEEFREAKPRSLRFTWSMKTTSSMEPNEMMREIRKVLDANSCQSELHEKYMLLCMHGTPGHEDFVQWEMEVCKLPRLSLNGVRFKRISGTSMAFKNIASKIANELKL
Sequence of MAP/microtubule affinity-regulating kinase 3 (Homo sapiens) (P27448 whole entry, looked up): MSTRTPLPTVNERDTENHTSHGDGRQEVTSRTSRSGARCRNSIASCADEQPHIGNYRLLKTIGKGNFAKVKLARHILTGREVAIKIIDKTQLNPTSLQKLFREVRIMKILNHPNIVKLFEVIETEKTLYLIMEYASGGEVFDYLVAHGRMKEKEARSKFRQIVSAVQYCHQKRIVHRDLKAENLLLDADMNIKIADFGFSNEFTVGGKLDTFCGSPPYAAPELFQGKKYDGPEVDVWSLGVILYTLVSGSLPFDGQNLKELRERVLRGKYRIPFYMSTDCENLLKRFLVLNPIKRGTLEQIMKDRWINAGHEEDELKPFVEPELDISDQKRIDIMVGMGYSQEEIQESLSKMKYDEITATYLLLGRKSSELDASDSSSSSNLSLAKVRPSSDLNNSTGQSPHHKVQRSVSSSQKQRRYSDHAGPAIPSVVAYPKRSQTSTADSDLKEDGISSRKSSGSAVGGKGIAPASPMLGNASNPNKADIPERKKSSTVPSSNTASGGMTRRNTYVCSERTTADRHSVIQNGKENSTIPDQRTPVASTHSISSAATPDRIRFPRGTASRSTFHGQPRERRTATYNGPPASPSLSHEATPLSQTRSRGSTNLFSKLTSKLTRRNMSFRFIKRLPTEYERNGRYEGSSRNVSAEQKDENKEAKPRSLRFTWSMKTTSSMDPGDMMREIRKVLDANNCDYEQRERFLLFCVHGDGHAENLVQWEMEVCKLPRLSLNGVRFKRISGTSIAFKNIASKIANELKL
Sequence of PAS domain-containing serine/threonine-protein kinase (Homo sapiens) (Q96RG2 whole entry, the tested form may be a part): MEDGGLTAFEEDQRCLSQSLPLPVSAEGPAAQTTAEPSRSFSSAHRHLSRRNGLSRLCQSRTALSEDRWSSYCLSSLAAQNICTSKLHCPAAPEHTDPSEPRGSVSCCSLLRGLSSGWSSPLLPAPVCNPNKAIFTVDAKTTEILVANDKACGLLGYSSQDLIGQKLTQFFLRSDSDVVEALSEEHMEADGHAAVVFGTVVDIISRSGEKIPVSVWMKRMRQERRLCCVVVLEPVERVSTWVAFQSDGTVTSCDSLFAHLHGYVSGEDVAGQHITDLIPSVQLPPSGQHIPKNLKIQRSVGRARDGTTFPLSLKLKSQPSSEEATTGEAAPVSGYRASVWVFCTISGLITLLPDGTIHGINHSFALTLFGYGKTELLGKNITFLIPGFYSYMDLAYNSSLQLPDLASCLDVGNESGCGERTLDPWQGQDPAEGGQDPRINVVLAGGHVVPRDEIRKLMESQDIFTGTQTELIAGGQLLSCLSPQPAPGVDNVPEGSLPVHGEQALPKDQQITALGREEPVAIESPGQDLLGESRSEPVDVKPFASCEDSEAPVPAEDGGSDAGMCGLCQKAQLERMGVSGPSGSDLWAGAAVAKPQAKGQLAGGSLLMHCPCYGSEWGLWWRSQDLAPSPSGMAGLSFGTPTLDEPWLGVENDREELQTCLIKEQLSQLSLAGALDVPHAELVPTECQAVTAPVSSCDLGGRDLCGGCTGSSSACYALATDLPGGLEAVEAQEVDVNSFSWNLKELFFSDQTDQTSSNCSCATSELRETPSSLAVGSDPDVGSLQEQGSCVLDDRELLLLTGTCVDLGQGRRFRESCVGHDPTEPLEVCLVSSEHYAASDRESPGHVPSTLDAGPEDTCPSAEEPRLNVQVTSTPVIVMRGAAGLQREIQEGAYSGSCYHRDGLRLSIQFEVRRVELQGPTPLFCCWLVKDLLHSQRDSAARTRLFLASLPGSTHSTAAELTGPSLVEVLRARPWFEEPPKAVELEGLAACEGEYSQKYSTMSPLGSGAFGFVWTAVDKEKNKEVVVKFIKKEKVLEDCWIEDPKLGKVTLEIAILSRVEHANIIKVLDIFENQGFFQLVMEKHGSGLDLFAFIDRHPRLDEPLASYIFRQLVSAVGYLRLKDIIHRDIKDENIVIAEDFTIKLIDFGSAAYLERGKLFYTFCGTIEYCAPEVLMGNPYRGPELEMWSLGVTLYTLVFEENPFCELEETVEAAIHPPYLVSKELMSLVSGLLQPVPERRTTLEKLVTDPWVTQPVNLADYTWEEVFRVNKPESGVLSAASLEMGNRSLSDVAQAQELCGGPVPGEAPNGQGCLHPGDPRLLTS

Take `CNC(=O)c1cncc(/C=C/c2ccccc2Cl)c1`: the inhibition in [1] is -4.55%; in [2] it was -0.44%; in assay [3], 2.25%; in assay [4], 0.11%; in assay [5] it was -3.52%; in assay [6] it was 4.17%. In addition, the inhibition is 23.1% in [7]; 6.83% in assay [8]; 17.6% in assay [9]; 1.5% in assay [10]; 0.58% in assay [11]; 1.8% in [12]. The inhibition in [13] is 4.02%; in [14], -1.06%; in assay [15], 2.44%; in assay [16], 1.88%; in [17], 5.64%; in [18] it was 0.54%. The inhibition was 0.89% in assay [19] and 0.13% in assay [20].

Consider `CC(C)COC(=O)c1ccc2c(c1)/C(=C/Nc1ccc(S(N)(=O)=O)cc1)C(=O)N2`, for which the inhibition in assay [1] is 88.7%; in assay [2] it was 24.6%; in assay [3], 77.5%; in [4], 50.1%; in [5], 93.2%; in assay [6], -1.01%. Further, the inhibition in assay [7] turned out to be 6.56%; in assay [8], 1.73%; in assay [9], 13.9%; in [10] it was 25.9%; in [11] it was 70.5%; in [12], 0.36%. In addition, the inhibition in assay [13] was 2.64%; in assay [14], 12.2%; in [15], 50.5%; in [16], -1.63%; in assay [17], 16.4%; in assay [18], 3.92%. Besides, the values for the inhibition in [19] and in [20] were 27.8% and 0.83%, respectively.

`Nc1nc(-c2cccc(Cl)c2)c(-c2ccc3ncccc3n2)s1`: the inhibition was 6.68% in assay [1]; 1.87% in [2]; -0.31% in assay [3]; 4.19% in [4]; 11.3% in assay [5]; 3.39% in assay [6]. In addition, the inhibition in assay [7] is 9.69%; in assay [8] it was 2.72%; in assay [9], 7.56%; in [10], 1.01%; in [11], -0.63%; in assay [12], 0.04%. Further, the inhibition in assay [13] turned out to be 1.47%; in assay [14], 6.45%; in assay [15] it was 11.3%; in assay [16] it was 5.42%; in assay [17], 10.1%; in [18] it was 1.14%. Also, the inhibition was 3.59% in [19] and -0.44% in [20].

In the case of `COc1cc(N2CCN(C(C)C)CC2)ccc1Nc1nc(Nc2ccc(F)cc2C(N)=O)c2cc[nH]c2n1`, the inhibition in assay [1] worked out at 67.4%; in assay [2], 4.23%; in assay [3], 37.8%; in [4], 18%; in [5], 78.3%; in [6], 0.9%. The inhibition in [7] was 1.83%; in [8] it was 1.81%; in assay [9] it was 8.99%; in assay [10], 5.75%; in assay [11], 39.3%; in [12], -0.71%. Further, the inhibition in assay [13] came to 2.69%; in assay [14], 58.2%; in assay [15], 78.1%; in assay [16], 19.1%; in [17], 64.7%; in [18], 3.27%. Besides, the inhibition in assay [19] was 25.3%; in assay [20], -0.44%.

For `CC1=C(C(=O)Nc2cc(Cl)c3[nH]ncc3c2)C(c2ccc(C(F)(F)F)cc2)CC(=O)N1` (stereo not given), the inhibition worked out at 9.91% in [1]; 1.64% in [2]; 3.1% in assay [3]; 5.47% in [4]; 7.81% in assay [5]; 2.74% in assay [6]. The inhibition is 7.79% in assay [7]; 2.19% in assay [8]; 5.02% in assay [9]; 1.6% in [10]; 5.38% in assay [11]; -0.35% in assay [12]. The inhibition in assay [13] came out at 0.16%; in assay [14] it was 3.83%; in assay [15] it was 6.61%; in assay [16], 3.02%; in assay [17], 4.01%; in assay [18], 0.67%. The inhibition in assay [19] was 0.15%; in [20] it was 0.31%.

In the case of `CC(=O)Nc1cccc(C#Cc2cncnc2Nc2ccc(OCc3cccc(F)c3)c(Cl)c2)c1`, the inhibition came out at 4.64% in [1]; 0.9% in assay [2]; 0.69% in [3]; 1.32% in [4]; 1.11% in [5]; 2.02% in [6]. Also, the inhibition in [7] was 15.4%; in assay [8] it was 1.16%; in [9] it was 6.2%; in assay [10] it was -0.32%; in [11] it was 0.33%; in assay [12], 1.37%. Further, the inhibition in assay [13] was -0.46%; in [14], 0.65%; in [15], 1.71%; in assay [16], 3.82%; in [17] it was 1.55%; in [18] it was 1.32%. For the same compound, the inhibition in assay [19] came out at 0.75%; in assay [20] it was 0.84%.

On to `CCCN(CCS(C)(=O)=O)Cc1ccc(-c2ccc3ncnc(Nc4ccc(OCc5cccc(F)c5)c(Cl)c4)c3c2)o1`, for which the inhibition in assay [1] is -0.4%; in assay [2] it was 0.58%; in assay [3] it was -0.36%; in [4], 3.57%; in assay [5] it was 3.34%; in assay [6], 3.79%. The inhibition was 9.77% in assay [7]; 2.98% in assay [8]; 10.9% in [9]; -0.65% in assay [10]; -0.2% in assay [11]; 0.15% in assay [12]. The inhibition in assay [13] was -0.42%; in assay [14], 1.09%; in [15], 2.68%; in assay [16] it was 1.93%; in assay [17] it was 1.35%; in assay [18] it was 0.83%. Further, the inhibition in assay [19] is 0.67%; in [20], -0.45%.
